The term AC50 denotes the concentration at which the activity in the assay is half-maximal.

In PubChem BioAssay (EPA / NIEHS) one finds AC50 and outcome data, which are given here for six compounds.

“And” between values parts separate entries of the source, which are not always exact repeats. Equal entries are not always repeated. Results filed as inconclusive are left out. A structure can be active in one record and inactive in another. The source made the active and inactive calls. How the source made its calls, unless noted: active means hit-call score of the fitted dose curve at least 0.9, where 1 is the maximum; inactive means score below 0.9.

Assay [1] in a line: APR_HepG2_CellCycleArrest_1hr: Apredica 1-hour HepG2 Assay for Cell Cycle Arrest (AID 2282666). The note with it: high-content imaging, actives raise or lower the signal. In a few lines: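 Cell cycle arrest scored from nuclear DNA content (Hoechst 33342) using high-content imaging of fixed HepG2 cells after 1 h treatment across 0.39–200 uM, in duplicate. Gain or loss fitted relative to 0.5% DMSO.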

Assay [2] is described as follows: ACEA_ER_80hr: ACEA Biosciences xCELLigence Real-Time Cell Analysis on Estrogen Receptor Agonism for Proliferation (AID 2282667; active means hit-call score of the fitted dose curve at least 0.9, where 1 is the maximum). As to conditions: T47D proliferation, impedance (xCELLigence), 80 h. The essentials:
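Estrogen-driven proliferation is captured as electrode impedance in T47D cells 80 h after compound addition. Test articles ran at 8 concentrations, 1:4 dilutions from 100 uM final, in two replicate plates.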

A short description of assay [3]: APR_HepG2_CellLoss_1hr: Apredica 1-hour HepG2 Assay for Cell Loss (AID 2282668).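 Further: curves fitted both ways against DMSO so gain or loss of cells counts.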 The note with it: high-content imaging. In a few lines:
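Cell number comes from high-content imaging of Hoechst-labelled nuclei in fixed HepG2 cells. Cells were exposed for 1 h to ten concentrations from 0.39 to 200 uM in 0.5% DMSO. Gain or loss was fitted against DMSO controls.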

Assay [4] in a line: APR_HepG2_MicrotubuleCSK_1hr: Apredica 1-hour HepG2 Assay for Microtubule CSK Stabilty (AID 2282669). The note with it: HepG2 microtubule cytoskeleton imaging, actives raise or lower the signal. The essentials: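 Alpha-tubulin immunofluorescence, imaged by automated high-content microscopy with Hoechst nuclear segmentation, measured cytoskeletal change after 1 h dosing of HepG2 at 0.39–200 uM in 0.5% DMSO. Activity fitted in both directions relative to DMSO.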

Assay [5] can be described thus: APR_HepG2_NuclearSize_1hr: Apredica 1-hour HepG2 Assay for Nuclear Size (AID 2282670). The note with it: high-content imaging, actives raise or lower the signal. In a few lines: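 Nuclear size measured by high-content imaging of Hoechst 33342 nuclear stain after formaldehyde fixation; human HepG2 line exposed 1 hr to compounds at 0.39–200 uM in 0.5% DMSO, with bidirectional curve fitting relative to DMSO.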

Assay [6] can be described thus: APR_HepG2_P-H2AX_1hr: Apredica 1-hour HepG2 Assay for H2AX Phosphorylation (AID 2282673). As to conditions: high-content imaging, actives raise or lower the signal. In a few lines:
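Phospho-H2A.x immunofluorescence (1:200, FITC secondary) plus Hoechst nuclear stain, quantified by high-content imaging in HepG2 after 1 hr compound exposure. Ten concentrations, 0.39 to 200 uM, in duplicate with 0.5% DMSO; fit both directions against DMSO.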

Assay [7] is described as follows: APR_HepG2_MitoMembPot_1hr: Apredica 1-hour HepG2 Assay for Mitochondrial Membrane Potential (AID 2282675). The note with it: imaging, actives raise or lower the signal. The essentials:
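Mitochondrial membrane potential read as MitoTracker Red CMXRos intensity by automated imaging of fixed HepG2 cells. Dye at 250 nM for 30 min pre-fixation; compounds 0.39 to 200 uM for 1 hour, duplicate wells, 0.5% DMSO.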

A short description of assay [8]: APR_HepG2_CellCycleArrest_24hr: Apredica 24-hour HepG2 Assay for Cell Cycle Arrest (AID 2282905).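 Further: cell cycle arrest scored as ratio of 2N to 4N nuclear DNA content.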 As to conditions: imaging, actives raise or lower the signal. The essentials: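 After 24 h exposure at 0.39–200 uM in 0.5% DMSO, fixed cells received Hoechst 33342 staining. Imaging quantified per-nucleus DNA content; gain or loss fitted against DMSO controls.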
Assay [9] is described as follows: APR_HepG2_MitoticArrest_24hr: Apredica 24-hour HepG2 Assay for Mitotic Arrest (AID 2282910). As to conditions: high-content imaging, actives raise or lower the signal. In a few lines: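 High-content imaging of fixed HepG2 cells labeled with Hoechst 33342 and anti-phospho-histone H3, after 24 h treatment. Ten concentrations 0.39 to 200 uM in duplicate, final DMSO 0.5%; changes fitted both directions relative to DMSO.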

The nature of assay [10]: APR_HepG2_MitoMembPot_24hr: Apredica 24-hour HepG2 Assay for Mitochondrial Membrane Potential (AID 2282911). The note with it: imaging, actives raise or lower the signal. The essentials:
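Mitochondrial dye uptake (MitoTracker Red CMXRos, 250 nM, 30 min pre-fixation) in HepG2 after 24 hr compound exposure, 0.39–200 uM; ArrayScan images at 20x, activity fitted in both directions relative to DMSO.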

The nature of assay [11]: APR_HepG2_MitoMass_24hr: Apredica 24-hour HepG2 Assay for Mitochondrial Mass (AID 2282912). The note with it: high-content imaging, actives raise or lower the signal. In a few lines:
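Endpoint is MitoTracker Red CMXRos (250 nM, 30 min, pre-fixation) intensity from 20x high-content imaging, nuclei located by Hoechst. Human HepG2 cells received ten concentrations from 0.39 to 200 uM in 0.5% DMSO for 24 hr, duplicate wells. Bidirectional fit relative to DMSO.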

Assay [12] in a line: APR_HepG2_CellCycleArrest_72hr: Apredica 72-hour HepG2 Assay for Cell Cycle Arrest (AID 2282914). The note with it: high-content imaging, actives raise or lower the signal. The essentials:
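Using multiplexed high-content imaging, HepG2 nuclei stained with Hoechst 33342 (2 ug/mL) were analysed for DNA content after fixation and permeabilization. Treatment lasted 72 hr across 0.39–200 uM in duplicate with final DMSO 0.5% v/v; DMSO served as negative control.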

Assay [13] is described as follows: APR_HepG2_NuclearSize_24hr: Apredica 24-hour HepG2 Assay for Nuclear Size (AID 2282907). The note with it: high-content imaging, actives raise or lower the signal. In a few lines: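 Nuclear size from Hoechst 33342-stained, formaldehyde-fixed HepG2 nuclei imaged by high-content microscopy, after 24 h dosing at ten concentrations from 0.39 to 200 uM in 0.5% DMSO; gain or loss relative to DMSO baseline.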

The nature of assay [14]: APR_HepG2_CellLoss_24hr: Apredica 24-hour HepG2 Assay for Cell Loss (AID 2282908).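 On AC50: fit in both directions so a hit may be cell loss or gain.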 The note with it: high-content imaging. The essentials: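 Nuclei stained with Hoechst 33342 after formaldehyde fixation (3.7%) were imaged at 20x to count cells. Exposure lasted 24 hr, at ten concentrations from 0.39 to 200 uM in duplicate, with 0.5% v/v DMSO. Fit bidirectional, relative to DMSO.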

Assay [15] in a line: APR_HepG2_p53Act_24hr: Apredica 24-hour HepG2 Assay for p53 Activation (AID 2282913).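 Further: p53 protein immunofluorescence averaged per cell in HepG2 with Hoechst nuclei.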 The note with it: high-content imaging, actives raise or lower the signal. In a few lines:
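Following 24 hr dosing of HepG2 at 0.39–200 uM, the cells undergo formaldehyde fixation, Triton permeabilization and multiplexed antibody labeling that includes p53 (Cy5). Signal from the imaging is referenced to DMSO solvent controls.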

Assay [16] is described as follows: APR_HepG2_MitoMass_1hr: Apredica 1-hour HepG2 Assay for Mitochondrial Mass (AID 2282674). As to conditions: high-content imaging, actives raise or lower the signal. In a few lines:
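Mitochondrial mass is taken from MitoTracker Red CMXRos (250 nM, 30 min, pre-fixation) fluorescence imaged at 20x in HepG2 cells. Exposure lasted 1 hr across ten concentrations, 0.39 to 200 uM, 0.5% DMSO; DMSO baseline, bidirectional fitting.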

Assay [17] can be described thus: APR_HepG2_MicrotubuleCSK_24hr: Apredica 24-hour HepG2 Assay for Microtubule CSK Stabilty (AID 2282909). The note with it: HepG2 microtubule cytoskeleton imaging, actives raise or lower the signal. The essentials: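 Fixed HepG2 cells were stained for alpha-tubulin and imaged after 24 hr exposure to ten concentrations spanning 0.39–200 uM in 0.5% DMSO. Signal change was fitted in both directions relative to DMSO; taxol was the positive control.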

Assay [18] in a line: APR_HepG2_p53Act_1hr: Apredica 1-hour HepG2 Assay for p53 Activation (AID 2282671). The note with it: high-content imaging, actives raise or lower the signal. The essentials: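 After 1 h exposure (0.39–200 uM, 0.5% DMSO final, duplicates), fixed HepG2 cells were labelled with anti-p53 antibody plus Hoechst nuclear stain. Fluorescence quantified by automated 20x imaging; changes fitted in both directions against DMSO.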

Assay [19] can be described thus: APR_HepG2_StressKinase_1hr: Apredica 1-hour HepG2 Assay for Stress Kinase (AID 2282906). The note with it: HepG2 stress kinase (phospho-c-Jun) imaging, actives raise or lower the signal. The essentials:
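High-content imaging of phospho-c-Jun immunostaining (with Hoechst nuclear identification) after a 1 h exposure of HepG2 cells to 10 concentrations from 0.39 to 200 uM, final DMSO 0.5%. Fitted bidirectionally against DMSO.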

Regarding `CCCN(CCC)c1c([N+](=O)[O-])cc(S(N)(=O)=O)cc1[N+](=O)[O-]`, the AC50 is 108 µM (active) in assay [1]; 66.6 µM (active) in [3]; 61.6 µM (active) in [5]; 88.7 µM (active) in assay [6]; 34.9 µM (active) in [8]; 35.4 µM (active) and 38.4 µM (active) in [9]. Moreover, the AC50 in assay [10] is 31.6 µM (active) and 117 µM (active) and 110 µM (active); in [11] it was 164 µM (active) and 113 µM (active); in [12] it was 27.2 µM (active) and 57.9 µM (active) and 34 µM (active). The compound was classed as inactive in assay [2], in assay [4], in [7], in assay [8], in assay [9] and in assay [10]. Moreover, the compound was classed as inactive in assay [11] and in assay [12].

In the case of `CNC(=S)S`, the compound was called inactive in assay [1], in [2], in assay [3], in assay [4], in assay [5] and in [6]. The compound was called inactive in assay [7], in assay [13], in [10], in assay [11], in assay [15] and in assay [12]. In addition, the AC50 is 20.5 µM (active) in [8], 80.1 µM (active) in assay [14] and 85.2 µM (active) in [9].

In the case of `N#Cc1nn(-c2c(Cl)cc(C(F)(F)F)cc2Cl)c(N)c1S(=O)C(F)(F)F` (stereo not given), the result in assay [1], in [2], in assay [3], in assay [4], in assay [5] and in [6] was inactive. Moreover, the call in [16], in assay [10], in assay [11] and in assay [15] was inactive. Also, the AC50 in assay [7] is 54.4 µM (active); in assay [8], 50.9 µM (active); in [14] it was 96.2 µM (active); in assay [17], 87.2 µM (active); in assay [9], 100 µM (active); in assay [12] it was 19.9 µM (active).

Regarding `CNC(=O)ON=CC(C)(C)SC`, the compound was called inactive in assay [1], in assay [2], in assay [3], in [4], in assay [18] and in [6]. Moreover, the result in assay [7], in assay [8], in assay [13], in assay [14], in [9] and in assay [10] was inactive. Besides, the call in assay [11], in assay [15] and in assay [12] was inactive.

Turning to `O=C(O)c1nc(Cl)ccc1Cl`, the compound was called inactive in assay [1], in assay [2], in assay [3], in assay [4], in assay [5] and in assay [18]. Besides, the compound was classed as inactive in assay [6], in assay [16], in [7], in assay [8], in assay [14] and in [9]. Besides, the call in [10], in assay [11], in assay [15] and in assay [12] was inactive.

Consider `N#CC(CCc1ccc(Cl)cc1)(Cn1cncn1)c1ccccc1` (stereo not given), for which the call in assay [1], in assay [2], in [3], in assay [4], in assay [18] and in assay [6] was inactive. Besides, the compound was called inactive in [7], in [8], in assay [19], in assay [10], in [11] and in assay [12]. For the same compound, the AC50 was 102 µM (active) in [14], 104 µM (active) in [17], 106 µM (active) in assay [9] and 103 µM (active) in assay [15].
